Laboratory results taken from the supplement of paper PMC13380429.

Tested on: Vero E6 infected with SARS-CoV-2
Experiment: inhibition of SARS-CoV-2 cytopathic effect; higher = more antiviral protection, active = above 15
Conditions: 48 h

Measured: inhibition of SARS-CoV-2 cytopathic effect

CCN(CC)CCCCC1CCN(CC(=O)N2c3ccccc3C(=O)Nc3cccnc32)CC1
inactive: 1 nM -0.6% | 8.33 nM 0.18% | 100 nM -0.52% | 833.33 nM -1.51% | 10000 nM -4.44%

N[C@@H](Cc1ccc(Cl)cc1)C(=O)O (racemic) [fenclonine-(+/-)]
inactive: 1 nM 1.09% | 8.33 nM 0.73% | 100 nM 0.7% | 833.33 nM 4.29% | 10000 nM 3%

CN(CCOc1ccc(-c2ccc3c(c2)OCO3)cc1C(C)(C)C)CC(=O)O
inactive: 1 nM 1.26% | 8.33 nM -3.67% | 100 nM -6.89% | 833.33 nM -0.1% | 10000 nM -1.31%

CCN1CCCC1=O [1-ethyl-2-pyrrolidone]
inactive: 1 nM -1.68% | 8.33 nM 2.91% | 100 nM 3.54% | 833.33 nM -0.7% | 10000 nM -2.48%

O=C(c1ccc(Cl)o1)N1CC2CNCC2C1 (stereo not given)
inactive: 1 nM -0.08% | 8.33 nM 1.51% | 100 nM 2.2% | 833.33 nM 1.83% | 10000 nM 0.93%

C[N+](C)(C)NCCC(=O)O [meldonium]
inactive: 1 nM -1.15% | 8.33 nM -0.85% | 100 nM -2.99% | 833.33 nM -0.28% | 10000 nM -2.51%

CCNC(=O)c1n[nH]c(-c2cc(Cl)c(O)cc2O)c1-c1ccc(OC)cc1
inactive: 1 nM -4.03% | 8.33 nM -4.15% | 100 nM -2.27% | 833.33 nM -3.38% | 10000 nM -0.29%

COC(=O)N[C@H](C(=O)N1CCC[C@H]1c1ncc(-c2ccc(-c3ccc(-c4cnc([C@@H]5CCCN5C(=O)[C@@H](NC(=O)OC)C(C)C)[nH]4)cc3)cc2)[nH]1)C(C)C [daclatasvir]
inactive: 1 nM -1.73% | 8.33 nM 0.14% | 100 nM -0.71% | 833.33 nM -2.47% | 10000 nM -0.59%

Cc1cccc(CN2CCN(C(c3ccccc3)c3ccc(Cl)cc3)CC2)c1 (stereo not given) [meclizine]
inactive: 1 nM 4.53% | 8.33 nM 3.44% | 100 nM 2.18% | 833.33 nM 4.25% | 10000 nM 3.46%

CCN(CCCOc1ccc2c(Nc3cc(CC(=O)Nc4cccc(F)c4)[nH]n3)ncnc2c1)CCOP(=O)(O)O [barasertib]
inactive: 1 nM -0.38% | 8.33 nM 0.9% | 100 nM -1.02% | 833.33 nM -2.03% | 10000 nM -4.38%

Oc1ccc2c3c1O[C@H]1c4[nH]c5c(c4C[C@@]4(O)[C@@H](C2)N(CC2CC2)CC[C@]314)C[C@@]1(O)[C@H]2Cc3ccc(O)c4c3[C@@]1(CCN2CC1CC1)[C@H]5O4 [nor-binaltorphimine]
inactive: 1 nM 1.48% | 8.33 nM 0.42% | 100 nM 2.76% | 833.33 nM 1.16% | 10000 nM -1.05%

O=C1[C@H](Cc2ccc(O)cc2)N2C(=O)CCN(C(=O)NCc3ccccc3)[C@H]2CN1Cc1cccc2ccccc12
inactive: 1 nM -0.18% | 8.33 nM 0.82% | 100 nM 2.23% | 833.33 nM 1.89% | 10000 nM -3.36%

CNc1ccc([N+](=O)[O-])cc1-n1cnc(-c2ccc(C(F)(F)F)cc2)c1
inactive: 1 nM 1.34% | 8.33 nM 1.42% | 100 nM 0.62% | 833.33 nM 1.02% | 10000 nM -0.19%

CCOC(=O)Nc1ccc(NCc2c(C)cc(C)cc2C)cc1N
inactive: 1 nM 0.63% | 8.33 nM 1.07% | 100 nM -0.41% | 833.33 nM -0.67% | 10000 nM 2.16%

CC(=O)S[C@@H]1CC2=CC(=O)CC[C@]2(C)[C@H]2CC[C@@]3(C)[C@@H](CC[C@@]34CCC(=O)O4)[C@H]12 [spironolactone]
inactive: 1 nM -0.66% | 8.33 nM -0.55% | 100 nM -0.37% | 833.33 nM 3.98% | 10000 nM 6.39%

C[N+]1(C)[C@@H]2CC[C@H]1C[C@@H](OC(=O)C(O)c1ccccc1)C2 (stereo not given in full) [homatropine-methylbromide]
inactive: 1 nM 0.79% | 8.33 nM 1.12% | 100 nM 0.14% | 833.33 nM 0.62% | 10000 nM 0.96%

Oc1ccc(/C=C/c2cc(O)cc(O)c2)cc1 [resveratrol]
inactive: 1 nM 1.06% | 8.33 nM 0.64% | 100 nM -2.17% | 833.33 nM -0.25% | 10000 nM 3.82%

CC(C)C[C@@H](N)C(=O)N[C@H]1C(=O)N[C@@H](CC(N)=O)C(=O)N[C@H]2C(=O)N[C@H]3C(=O)N[C@H](C(=O)N[C@H](C(=O)O)c4cc(O)cc(O)c4-c4cc3ccc4O)[C@H](O)c3ccc(c(Cl)c3)Oc3cc2cc(c3O[C@@H]2O[C@H](CO)[C@@H](O)[C@H](O)[C@H]2O[C@H]2C[C@](C)(N)[C@H](O)[C@H](C)O2)Oc2ccc(cc2Cl)[C@H]1O [norvancomycin]
inactive: 1 nM -0.51% | 8.33 nM 2.53% | 100 nM 11.9% | 833.33 nM 1.73% | 10000 nM -2.8%
